The panel holds about 79,000 compounds, 15% with a hit somewhere; the sample as a whole holds those more often. Activity calls are given as the source filed them. Cut-off read from the data, not from the text of the source: active = growth inhibition above about 70%; inactive = the rest.
Legend:
[1] = NCI Yeast Anticancer Drug Screen. Data for the rad52 strain (AID 147);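 note: 0% = growth of vehicle-treated control cultures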; conditions: S. cerevisiae rad52 mutant growth inhibition, hits give high values
How it was run: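 Vehicle-treated cultures served as the reference for growth inhibition of compound-exposed yeast bearing a DNA repair mutation.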

[2] = NCI Yeast Anticancer Drug Screen. Data for the wt1 strain (AID 149);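 note: 0% = growth of vehicle-treated wt1 cultures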; conditions: S. cerevisiae wt1 strain (SPY 50644) growth inhibition, hits give high values
How it was run: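 Measured: growth of wt1 yeast under compound versus vehicle treatment, reported as inhibition.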

[3] = NCI Yeast Anticancer Drug Screen. Data for the rad50EPP+ strain (AID 151);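 note: 0% = growth of vehicle-treated control cultures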; conditions: S. cerevisiae rad50 mutant strain, hits give high values
How it was run: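 In this screen, rad50EPP+ yeast were exposed to compounds. Growth inhibition was scored against vehicle-treated controls.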

[4] = NCI Yeast Anticancer Drug Screen. Data for the rad50 strain (AID 155);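 note: 0% = growth of vehicle-only cultures of the same strain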; conditions: S. cerevisiae rad50 strain growth inhibition, hits give high values
How it was run: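 Growth of the mutant yeast was measured after compound exposure and referenced to vehicle-treated cultures.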

[5] = NCI Yeast Anticancer Drug Screen. Data for the mec2-1 strain (AID 157); conditions: S. cerevisiae mec2-1 strain, hits give high values
How it was run: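 Vehicle-treated cultures served as reference for growth inhibition of compound-exposed mec2-1 yeast.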

[6] = NCI Yeast Anticancer Drug Screen. Data for the rad14 strain (AID 159);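 note: 0% = growth of vehicle-treated control cultures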; conditions: S. cerevisiae rad14 strain growth inhibition, hits give high values
How it was run: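 Here, inhibition of yeast growth was measured after compound exposure, using a strain with a genetic defect in DNA damage repair and vehicle-treated cultures as the reference.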

[7] = NCI Yeast Anticancer Drug Screen. Data for the sgs1 mgt1 strain (AID 161);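 note: 0% = growth of cultures given vehicle only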; conditions: S. cerevisiae sgs1 mgt1 strain, hits give high values
How it was run: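 Genetically altered yeast, compound exposure, growth inhibition relative to vehicle.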

[8] = NCI Yeast Anticancer Drug Screen. Data for the CLN2oe strain (AID 163);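 note: 0% = growth of vehicle-only control cultures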; conditions: S. cerevisiae CLN2oe strain, hits give high values
How it was run: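 Inhibition relative to vehicle-treated yeast is reported. Cells: strain with genetic alteration in cell-cycle control, grown with compound.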

[9] = NCI Yeast Anticancer Drug Screen. Data for the cln2 rad14 strain (AID 165);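 note: 0% = growth equal to vehicle treated cultures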; conditions: S. cerevisiae cln2 rad14 strain, hits give high values
How it was run: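 Each compound was tested on cln2 rad14 yeast. Inhibition of growth was calculated against vehicle-exposed controls.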

[10] = NCI Yeast Anticancer Drug Screen. Data for the bub3 strain (AID 167); conditions: S. cerevisiae bub3 mutant strain, hits give high values
How it was run: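 Whole-cell yeast assay. The mutant strain was incubated with compounds, and growth inhibition was determined by comparison with vehicle-treated cells.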

[11] = NCI Yeast Anticancer Drug Screen. Data for the wt2 strain (AID 169);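 note: 0% = growth of vehicle-treated yeast cultures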; conditions: S. cerevisiae wt2 strain growth inhibition, hits give high values
How it was run: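 Inhibition of yeast growth was determined after compound treatment, normalised to controls receiving only vehicle.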

[12] = NCI Yeast Anticancer Drug Screen. Data for the mlh1 strain (AID 171);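 note: 0% = growth of vehicle-treated control cultures of the same strain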; conditions: S. cerevisiae mlh1 strain growth inhibition, hits give high values
How it was run: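 Vehicle-normalised growth inhibition of a repair- or checkpoint-altered yeast strain following compound treatment.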

[13] = NCI Yeast Anticancer Drug Screen. Data for the sgs1 strain (AID 173);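 note: 0% = growth of vehicle-only control cultures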; conditions: S. cerevisiae sgs1 mutant, hits give high values
How it was run: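 Screen format: yeast with repair or checkpoint alterations, compound exposure, growth read relative to vehicle.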

[14] = NCI Yeast Anticancer Drug Screen. Data for the mlh1 rad18 strain (AID 175); conditions: S. cerevisiae mlh1 rad18 strain growth inhibition, hits give high values
How it was run: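 Vehicle-treated cultures served as the reference for growth inhibition in a yeast strain carrying DNA damage repair alterations exposed to each compound.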

[15] = NCI Yeast Anticancer Drug Screen. Data for the rad18 strain (AID 177); conditions: S. cerevisiae rad18 mutant growth inhibition, hits give high values
How it was run: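 Test articles were incubated with altered yeast defective in DNA damage repair. Results are given as inhibition of growth versus vehicle.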

[16] = at 5.0 µM (retest, dose inferred, filed as 0.5)
[17] = at 50.0 µM (retest, dose inferred, filed as 5.0)

Measured: growth inhibition

CCc1nc(N)nc(N)c1-c1ccc(NCCCCCCN)c([N+](=O)[O-])c1
active: [4]; at 50.0 µM 86% | [5]; at 50.0 µM 95.6% | [7]; at 50.0 µM 92.7% | [9]; [17] 83% | [9]; at 50.0 µM 96.2% | [10]; at 50.0 µM 93.5% | [14]; at 50.0 µM 97.2%
inactive: [1]; at 1.2 µM -3% | [1]; at 3.7 µM 0% | [1]; at 11.0 µM 2% | [1]; at 33.0 µM 11% | [1]; at 100.0 µM 32% | [2]; at 1.2 µM -1% | [2]; at 3.7 µM -1% | [2]; at 11.0 µM -1% | [2]; at 33.0 µM -3% | [2]; at 100.0 µM -4% | [3]; at 1.2 µM -6% | [3]; at 3.7 µM -3% | [3]; at 11.0 µM -3% | [3]; at 33.0 µM 1% | [3]; at 100.0 µM 17% | [4]; at 1.2 µM 0% | [4]; at 3.7 µM -2% | [4]; [16] -16% | [4]; at 11.0 µM 11% | [4]; at 33.0 µM 17% | [4]; [17] -4% | [4]; at 100.0 µM 42% | [5]; at 1.2 µM -1% | [5]; at 3.7 µM -4% | [5]; [16] 4% | [5]; at 11.0 µM -4% | [5]; at 33.0 µM -4% | [5]; [17] -10% | [5]; at 100.0 µM 11% | [6]; at 1.2 µM 4% | [6]; at 3.7 µM -4% | [6]; at 11.0 µM -3% | [6]; at 33.0 µM -13% | [6]; at 100.0 µM 0% | [7]; [16] -22% | [7]; [17] -16% | [8]; at 1.2 µM -3% | [8]; at 3.7 µM 1% | [8]; at 11.0 µM -5% | [8]; at 33.0 µM 0% | [8]; at 100.0 µM -5% | [9]; [16] -19% | [10]; at 1.2 µM -7% | [10]; at 3.7 µM -4% | [10]; [16] 11% | [10]; at 11.0 µM 9% | [10]; at 33.0 µM 17% | [10]; [17] -16% | [10]; at 100.0 µM -2% | [11]; at 1.2 µM -1% | [11]; at 3.7 µM 0% | [11]; at 11.0 µM -2% | [11]; at 33.0 µM -3% | [11]; at 100.0 µM -4% | [12]; at 1.2 µM -4% | [12]; at 3.7 µM -1% | [12]; at 11.0 µM 0% | [12]; at 33.0 µM -6% | [12]; at 100.0 µM -5% | [13]; at 1.2 µM -3% | [13]; at 3.7 µM -2% | [13]; at 11.0 µM -3% | [13]; at 33.0 µM -5% | [13]; at 100.0 µM -3% | [14]; [16] -27% | [14]; [17] -34%

O=C(Nc1ccc2c(c1)Cc1c-2ccc([N+](=O)[O-])c1F)C(F)(F)F
active: [14]; [17] 79%
inactive: [1]; at 1.2 µM 4% | [1]; at 3.7 µM 4% | [1]; at 11.0 µM 5% | [1]; at 33.0 µM 5% | [1]; at 100.0 µM 3% | [2]; at 1.2 µM 2% | [2]; at 3.7 µM 3% | [2]; at 11.0 µM 7% | [2]; at 33.0 µM 4% | [2]; at 100.0 µM 3% | [3]; at 1.2 µM 9% | [3]; at 3.7 µM 0% | [3]; at 11.0 µM 6% | [3]; at 33.0 µM 11% | [3]; at 100.0 µM 20% | [4]; at 1.2 µM 2% | [4]; at 3.7 µM 4% | [4]; [16] 2% | [4]; at 11.0 µM 4% | [4]; at 33.0 µM 3% | [4]; [17] 11% | [4]; at 50.0 µM 2.95% | [4]; at 100.0 µM 4% | [5]; at 1.2 µM -1% | [5]; at 3.7 µM 0% | [5]; [16] -17% | [5]; at 11.0 µM -1% | [5]; at 33.0 µM 1% | [5]; [17] -11% | [5]; at 50.0 µM 1.35% | [5]; at 100.0 µM 2% | [6]; at 1.2 µM 1% | [6]; at 3.7 µM 1% | [6]; at 11.0 µM 0% | [6]; at 33.0 µM 2% | [6]; at 100.0 µM 2% | [7]; [16] 23% | [7]; [17] 19% | [7]; at 50.0 µM -3.05% | [8]; at 1.2 µM -2% | [8]; at 3.7 µM -3% | [8]; at 11.0 µM -4% | [8]; at 33.0 µM -11% | [8]; at 100.0 µM -4% | [9]; [16] 4% | [9]; [17] 7% | [9]; at 50.0 µM -10.7% | [10]; at 1.2 µM -2% | [10]; at 3.7 µM 1% | [10]; [16] -4% | [10]; at 11.0 µM 1% | [10]; at 33.0 µM 1% | [10]; [17] 12% | [10]; at 50.0 µM 8.35% | [10]; at 100.0 µM -4% | [11]; at 1.2 µM 2% | [11]; at 3.7 µM 0% | [11]; at 11.0 µM 2% | [11]; at 33.0 µM 2% | [11]; at 100.0 µM 0% | [12]; at 1.2 µM 5% | [12]; at 3.7 µM 3% | [12]; at 11.0 µM 3% | [12]; at 33.0 µM 2% | [12]; at 100.0 µM 2% | [13]; at 1.2 µM 1% | [13]; at 3.7 µM 3% | [13]; at 11.0 µM -1% | [13]; at 33.0 µM 1% | [13]; at 100.0 µM 3% | [14]; [16] 62% | [14]; at 50.0 µM 18.4% | [15]; at 1.2 µM 4% | [15]; at 3.7 µM 0% | [15]; at 11.0 µM -25% | [15]; at 33.0 µM 5% | [15]; at 100.0 µM 9%
